These results are taken from PubChem BioAssay AID1006 (Sanford-Burnham Center for Chemical Genomics, 2008).

Hit rate of the full screen: of about 200,000 compounds, about 3,000 (1.5%) were called active. The sample holds actives, similar compounds and a random draw of the others, so the mix is not that of the screen.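 The calls were made as follows: active = inhibition above about 50% when tested at 10 µM (limit read from the data); inactive = the rest.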

For this assay, the target named is Luciferin 4-monooxygenase (Photinus pyralis) (UniProt P08659). The assay is described as follows: inhibition of purified FLuc reporter enzyme – biochemical, luminescence, ATPLite, artefact control for luciferase-based inhibitor screens, primary screen (AID 1006). Conditions: ATPLite firefly luciferase biochemical luminescence, 10 min; at 10 µM; stronger effect = higher value.
Chain of Luciferin 4-monooxygenase (Photinus pyralis) (P08659 whole entry, looked up): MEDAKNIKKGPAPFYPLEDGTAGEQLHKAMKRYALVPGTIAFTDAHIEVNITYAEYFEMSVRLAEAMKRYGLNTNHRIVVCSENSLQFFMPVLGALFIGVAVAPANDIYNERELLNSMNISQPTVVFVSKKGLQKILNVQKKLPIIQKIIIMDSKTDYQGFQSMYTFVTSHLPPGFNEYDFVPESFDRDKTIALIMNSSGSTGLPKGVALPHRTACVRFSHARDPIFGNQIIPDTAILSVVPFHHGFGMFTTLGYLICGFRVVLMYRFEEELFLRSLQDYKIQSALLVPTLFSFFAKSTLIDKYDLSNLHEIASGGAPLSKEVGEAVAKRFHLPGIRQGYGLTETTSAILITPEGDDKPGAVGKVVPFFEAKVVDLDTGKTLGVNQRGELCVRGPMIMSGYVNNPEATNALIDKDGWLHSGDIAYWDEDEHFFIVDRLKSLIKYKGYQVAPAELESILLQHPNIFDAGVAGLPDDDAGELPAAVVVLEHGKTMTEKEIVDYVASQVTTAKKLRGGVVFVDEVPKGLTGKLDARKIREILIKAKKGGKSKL
For the molecule `COc1cc(SC)ccc1C(=O)Nc1nc(C)cs1`, the inhibition is 97.7% (active).

Consider `COc1ccc(/C(N)=N/OC(=O)Cc2ccccc2)cc1`, for which the inhibition is 10.9% (inactive).

As for `CCCc1nnc(NC(=O)c2cc(OC)cc(OC)c2)s1`, the inhibition was -1.1% (inactive).

As for `CCN(C(=O)COC(=O)c1cc(S(=O)(=O)N2CCc3ccccc32)ccc1OC)C1CCS(=O)(=O)C1` (configuration not stated), the inhibition is -6.8% (inactive).

`O=C(NCC(O)c1ccc([N+](=O)[O-])cc1)C1CCCCC1` (configuration not stated): the inhibition was -2.2% (inactive).

On to `COc1ccccc1-c1noc(CSc2nc(C)cc(=O)[nH]2)n1`, for which the inhibition is -0.3% (inactive).

As to `CCS(=O)(=O)C1=NSC2=NC(=O)/C(=C\c3cc(C)n(-c4cccc(OC)c4)c3C)C(=N)N21`, the inhibition was 12.2% (inactive).

For the molecule `COc1ccc(C2=Nc3cc(C)ccc3OC2)cc1`, the inhibition was 77.4% (active).

With `CC1=NN(C(=O)c2ccc(Br)cc2)C(O)(c2ccccc2)C1` (configuration not stated), the inhibition is -3.1% (inactive).

For the molecule `FC(F)(F)c1nc2ccccc2nc1N/N=C/c1ccc(Cl)cc1`, the inhibition was 8.5% (inactive).

`COc1ccc2nc(N3CCCC(O)C3)c(C#N)cc2c1` (configuration not stated): the inhibition was 54.6% (active).

Consider `O=[N+]([O-])c1ccc2oc(-c3cccc(O)c3)nc2c1`, for which the inhibition is 53.2% (active).

With `Cc1cccc(C2=N/C(=C/c3cccs3)C(=O)O2)c1`, the inhibition is 88.5% (active).

Take `CCCn1nc(Oc2nc(NC(C)C)nc(N(C)C)n2)ccc1=O`: the inhibition was -7.4% (inactive).

For the molecule `Cc1ccsc1C(=O)OCC(=O)c1cc2ccccc2o1`, the inhibition was 1.6% (inactive).

With `O=C(Cc1cccc2ccccc12)Nc1ccc2oc(-c3ccccc3)nc2c1`, the inhibition was 2.6% (inactive).

On to `N/C(=N\OC(=O)CCC1CCCCC1)c1ccccn1`, for which the inhibition is 71.2% (active).

Consider `CCCCN(C)CCNC(=O)CSCc1ccc(C)cc1`, for which the inhibition is -9.7% (inactive).

Turning to `S=C(NCCc1ccccc1)N1CCCCC1`, the inhibition is 9.6% (inactive).

Regarding `Cc1nn(Cc2ccccc2)c(Cl)c1C(=O)OC1CCOC1=O` (configuration not stated), the inhibition was -3.6% (inactive).

Consider `O=C(OCc1ccc([N+](=O)[O-])cc1)c1ccccn1`, for which the inhibition was -6% (inactive).

For `NC(=NC(=O)c1ccccc1)N1CCOCC1`, the inhibition is 0.1% (inactive).

As to `CCNC(=O)CC1C(=O)N(c2ccc(F)cc2)C(=O)N1CCc1sccc1C` (configuration not stated), the inhibition was -3.3% (inactive).

Turning to `O=C(Oc1ccc(-c2nc(-c3ccccn3)no2)cc1)c1ccccc1`, the inhibition is 65.5% (active).

On to `Cc1ccc(N(C(=O)Cc2cccs2)C(C(=O)NCC2CCCO2)c2ccncc2)cc1` (configuration not stated), for which the inhibition was -3.7% (inactive).

Take `CC(C)C(NC(=O)C1CCC(C(C)(C)C)CC1)C(=O)NCCCN1CCCCC1` (configuration not stated): the inhibition is -3% (inactive).

In the case of `CCc1cc2c(=O)c(-c3nc4ccccc4n3C)c(CCCC(=O)O)oc2cc1OC(=O)C(C)(C)C`, the inhibition was 2.4% (inactive).

On to `Cc1noc(C)c1S(=O)(=O)N(C)Cc1ccccc1`, for which the inhibition is -6.5% (inactive).

Regarding `O=C1CCCc2c1nc(-c1cccc(Cl)c1)n2O`, the inhibition is -1.6% (inactive).

`Cc1cccc(NC(=O)NC(=S)NC(=O)c2ccccc2)c1`: the inhibition was 12.7% (inactive).

As for `Cc1ccc(-n2c(C)cc(/C=C(\C#N)C(=O)NCC3CCCO3)c2C)cc1` (configuration not stated), the inhibition was 72.2% (active).

On to `CC(C)CNC(=O)C(=O)Nc1ccc(N(C)C)cc1`, for which the inhibition was 5.5% (inactive).

Consider `COc1cccc(/C=N\NC(=O)C2=NNC(=O)C2C)c1O` (configuration not stated), for which the inhibition is 83.5% (active).

`COc1cc(OC)c(C2=NOC(C(=O)Nc3c(C)n(C)n(-c4ccccc4)c3=O)C2)cc1Cl` (configuration not stated): the inhibition is -5.5% (inactive).

`CCOC(=O)C1=C(N)N(c2ccc(C)cc2)C2=C(C(=O)CCC2)C1c1cccs1` (configuration not stated): the inhibition is -3.4% (inactive).

Regarding `CC1(C)C2CC=C(/C=N/NC(=O)C3CC3)C1C2` (configuration not stated), the inhibition is -0.4% (inactive).

`CCN(CC)c1ccc(/C=N/Nc2nc(C)cc(=O)[nH]2)cc1`: the inhibition is 26.8% (inactive).

With `COc1ccc(Nc2nc(NCc3ccco3)nc(N/N=C/c3ccccc3Cl)n2)cc1`, the inhibition was -1.1% (inactive).

With `Cc1cccc(-n2c(C)cc(/C=N\NC(=O)c3cccs3)c2C)c1`, the inhibition was 50.3% (active).

With `COc1ccc(C2Nc3ccccc3C(=O)N2c2ccc(Cl)cc2)cc1Cn1cc([N+](=O)[O-])cn1` (configuration not stated), the inhibition was -5.8% (inactive).

With `O=C(O)/C=C/c1ccc(OCCCF)cc1`, the inhibition is -2.5% (inactive).

In the case of `O=C(NCCc1ccccc1)c1ccc(OCCOc2ccccc2)cc1`, the inhibition was -1.1% (inactive).

Consider `CCOC(=O)c1c(C)[nH]c2c1-c1ccccc1C(=O)C2=O`, for which the inhibition was -5.3% (inactive).

With `O=C(Cc1cccs1)Nc1cccc(-c2nc3ccccc3[nH]2)c1`, the inhibition is -1.9% (inactive).

For `N#CC1(C#N)C(C(=O)C23CC4CC(CC(C4)C2)C3)C12CCOCC2` (configuration not stated), the inhibition was -9.2% (inactive).

As for `c1csc(-c2nnc(COc3ccc4c(c3)OCO4)o2)c1`, the inhibition was 5.4% (inactive).

On to `O=c1oc2ccccc2cc1-c1csc(Nc2ccc(O)cc2)n1`, for which the inhibition was 17.8% (inactive).

For `Cc1cccc(-n2c(C)cc(/C=N/NC(N)=S)c2C)c1`, the inhibition was 0.5% (inactive).

`COc1ccc(NC(=O)CN2C(=O)CSC2=O)cc1`: the inhibition is 1.6% (inactive).

As to `COc1ccc(C(=O)Nc2ccc(S(=O)(=O)NC(C)C)cc2)cc1`, the inhibition was -3.1% (inactive).

For `C=CCc1cccc2cc(C(=O)Nc3ccc(NC(C)=O)cc3)c(=O)oc12`, the inhibition is -2.7% (inactive).

With `Cc1cc(C(=O)COC(=O)C2CC2)c(C)n1-c1ccc(F)cc1`, the inhibition is 95% (active).

With `Cn1c(=NC(=O)c2ccco2)sc2cccc(F)c21`, the inhibition was 59.7% (active).

On to `COc1ccc(Cl)cc1NC(=O)Cn1nc(-c2ccc(C)cc2)n(C)c1=S`, for which the inhibition is -5.1% (inactive).

For `Nc1ccc(-c2nnc(-c3ccc(-c4ccccc4)cc3)o2)cc1`, the inhibition was 3.7% (inactive).

With `COC(=O)C1C(=O)c2c([nH]c(C(=O)OCCSC)c2C)CC1C` (configuration not stated), the inhibition was 50.1% (active).

`CCOc1ccc2nc(Nc3nc4ccc(NC(C)=O)cc4s3)sc2c1`: the inhibition is 8.7% (inactive).

For the molecule `O=C(Cc1cccs1)Nc1nnc(C2CC2)s1`, the inhibition was -1.8% (inactive).

As for `CCC(=O)Nc1cccc(NC(=O)c2cccnc2)c1`, the inhibition was -0.5% (inactive).

For `N/C(=N\OC(=O)CCc1ccccc1)c1cccnc1`, the inhibition is 14.6% (inactive).

As for `CC(C)c1cc(C(N)=O)c(NC(=O)c2cccc(COc3ccc(Br)cc3)c2)s1`, the inhibition was -2.6% (inactive).

Consider `O=C(Nc1ccccc1)c1ccc2c(c1)OCO2`, for which the inhibition is 34.2% (inactive).

As to `CN1CCN(C(=O)N2c3ccccc3CCc3ccccc32)CC1`, the inhibition was -4.4% (inactive).

Take `NC(=O)Cc1ccc2sc(-c3ccccc3)nc2c1`: the inhibition is 65.2% (active).

`COC(=O)c1ccc(-c2noc(CN(Cc3ccccn3)CC3CCCO3)n2)cc1` (configuration not stated): the inhibition is 4.4% (inactive).

For the molecule `Cc1cccc(C(=O)NNC(=O)c2cccc([N+](=O)[O-])c2)c1`, the inhibition was -0.8% (inactive).

As to `COCCn1c(Cc2cccn2C)nnc1SCC(=O)Nc1nccs1`, the inhibition is -5.3% (inactive).

With `Cc1ccc(NC(=O)CNCc2ccccn2)cc1S(=O)(=O)N(C)C`, the inhibition was -1.9% (inactive).

Turning to `CCOc1ccc(-n2cnnn2)cc1S(=O)(=O)N1CCC(C)CC1C` (configuration not stated), the inhibition was -3.6% (inactive).

`O=C(CCN1C(=O)C2C3C=CC(C3)C2C1=O)Oc1ccc2ccccc2c1` (configuration not stated): the inhibition was -3.9% (inactive).

Regarding `CCNc1nc(-c2cc3ccccc3o2)cs1`, the inhibition was 64.9% (active).

As to `CC(=O)c1c(-c2ccccc2)c2ccccc2[nH]c1=O`, the inhibition was -6.4% (inactive).

Regarding `Cc1occc1C(=O)Nc1nnc(C2CCCCC2)s1`, the inhibition is -4% (inactive).

For the molecule `CCC(=O)NC(=Nc1nc2ccccc2s1)NC(=O)CC`, the inhibition is 11.6% (inactive).

In the case of `CCN(CC)C(=O)Oc1ccc(OC(=O)N(CC)CC)cc1`, the inhibition is 1.5% (inactive).

`COc1cc(SC)ccc1C(=O)Nc1cc(C)ccn1`: the inhibition was 80.7% (active).

`CCCC(=O)Nc1cccc(-c2cn3ccsc3n2)c1`: the inhibition was 40% (inactive).

In the case of `CCCN(CC1COc2ccccc2O1)C(=S)Nc1ccc(C)cc1` (configuration not stated), the inhibition is -6.7% (inactive).

Turning to `Cc1ccc2nc(-c3ccncc3)cc(C(=O)Nc3ccc(OC(F)F)cc3)c2c1`, the inhibition was -8% (inactive).

With `CCOc1ccc(/C=C(/NC(=O)c2ccccc2)C(=O)NCCC(=O)O)cc1`, the inhibition is -10.4% (inactive).

Turning to `COc1cccc(N(CC(=O)Nc2cccc(N(C)S(C)(=O)=O)c2)S(C)(=O)=O)c1`, the inhibition is -3.8% (inactive).

For `Cc1onc(C(=O)NCc2ccc(F)cc2)c1[N+](=O)[O-]`, the inhibition was 8% (inactive).

For `CCN1C(=O)/C(=C2\SC(N3CCCCC3)=NC2=O)c2ccccc21`, the inhibition is 50.9% (active).

`COC(=O)NNC(=O)C1CCC(C)CC1` (configuration not stated): the inhibition was -4.8% (inactive).

In the case of `Cc1ccc(-c2nc3ccccc3[nH]2)cc1NC(=O)c1sc2ccccc2c1Cl`, the inhibition was -3% (inactive).

Regarding `O=C(O)/C=C/c1cn(-c2ccccc2)nc1-c1cccs1`, the inhibition was 18% (inactive).

Consider `COc1ccc(C(=O)COC(=O)c2ccc3ccccc3n2)cc1`, for which the inhibition is 19.4% (inactive).

Take `O=c1c2c(nc3cc(-c4cccc(Cl)c4)[nH]n13)CCCC2`: the inhibition was 74.9% (active).

Consider `Cc1ccc(S(=O)(=O)Nc2nc(N)n(-c3ccccc3)n2)cc1`, for which the inhibition was -5.1% (inactive).

With `COc1ccc(-n2cc(CNC3CCOCC3)c(-c3cccc(F)c3)n2)cc1`, the inhibition was -2.3% (inactive).

With `CNC(=O)COC(=O)c1cc(-c2ccc(OC)cc2)nc2ccccc12`, the inhibition was 54.2% (active).

Take `CCCn1c(=O)c(-c2ccccc2)c(O)c2ccccc21`: the inhibition was 0.1% (inactive).

Take `O=C(CN1CCc2ccccc21)NC(c1ccccc1)c1ccccc1`: the inhibition is -10.6% (inactive).

Regarding `Cc1cccc(N=C2NN=C(c3c[nH]c4ccccc34)CS2)c1`, the inhibition is -4.7% (inactive).

For `Cc1ccc(N/C=C/C(=O)c2ccccc2)cc1C`, the inhibition is 91.4% (active).

In the case of `Cc1nn2cc(-c3ccc(Cl)cc3)cnc2c1Br`, the inhibition is 7.5% (inactive).

As for `CC(C)CC(=O)NC(=S)NCc1ccccc1`, the inhibition was -3.5% (inactive).

With `CCO[C@H]1OC(C(=O)Nc2ccccc2)=C[C@@H](C2CC2)[C@@H]1CCCO`, the inhibition was -0.3% (inactive).

With `COc1ccc(C(=O)/C=C/Nc2ccccn2)cc1`, the inhibition was 92.4% (active).

`COC(=O)CSc1nccc(-c2cccs2)n1`: the inhibition is 3.7% (inactive).

Consider `Cc1cc2ccccn2c1C(=O)c1cccc(S(=O)(=O)N2CCOCC2)c1`, for which the inhibition was 4.2% (inactive).

Take `COc1cccc(/C=N/NC(=O)c2[nH]nc3c2CCc2ccccc2-3)c1O`: the inhibition was 28.9% (inactive).

The term inhibition denotes the change of the read-out against control, counted positive when it falls.
